# Compound activity (PubChem)
# In the library only some 6.8% were active in any assay of this set; here they are far more common.
# Pf Dd2 inh: P. falciparum Dd2 growth inhibitors, primary screen, SYBR Green fluorescence, single dose replicates; 72 h; stronger effect = lower value; activity change, % at 10 µM; 2.3% of 94,000 active; in the data active = activity change below about -80%; inconclusive = no clear call, values can overlap the other calls
# T cruzi growth-1: T. cruzi intracellular proliferation inhibitors, primary screen, cell-based, beta-gal Tulahuen parasites, NIH3T3 host, luminescence; AID 624255, 2012; inhibition, % at 8.34 µM; 5.9% of 77,000 active; T. cruzi beta-gal in NIH3T3, GalScreen luminescence, 90 h;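 active = mean inhibition above about 93%, with at least 55% of replicates each passing it, limit read from the data, passing the limit was not always enough; inconclusive = only one of those two conditions holds; inactive = neither condition holds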
# C diff HTS: C. difficile growth inhibitors, primary screen, HTS; Clostridium difficile clinical isolate growth, OD600, 24 h; stronger effect = lower value; growth activity, negative = inhibition, % at 16 µg/mL (by protocol); 0.25% of 86,000 active;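 active = mean growth activity at or below -80% and every replicate also at or below -80%; inconclusive = mean at or below -80% but some replicate above -80%; inactive = mean growth activity above -80%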;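 also: 0% = DMSO wells and -100% = levofloxacin 16 µg/mL wells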
# T cruzi growth-2: T. cruzi intracellular proliferation inhibitors, confirmation, cell-based, NIH3T3 host, beta-gal parasite, luminescence, cherry-pick; inhibition, % at 8.35 µM; shares compounds with T cruzi growth-1; T. cruzi beta-gal in NIH3T3, GalScreen luminescence, 90 h; 72% of 5,600 active;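 active = mean replicate inhibition above about 95% and at least 55% of replicates individually reaching it, limit read from the data; inconclusive = only one of the two criteria is met; inactive = neither criterion is met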
# T cruzi growth-3: inhibitors of intracellular T. cruzi replication, confirmation, NIH3T3 host cells, beta-gal parasites, cherry-pick, set 2; shares compounds with T cruzi growth-1; T. cruzi beta-gal in NIH3T3, GalScreen luminescence, 90 h; inhibition, % at 2.09 µM; 21% of 5,600 active; AID 651740, 2012;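 active = mean inhibition above about 95%, with at least 55% of replicates also reaching it, limit read from the data; inconclusive = meets just one of the two conditions; inactive = meets neither condition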;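 also: plate controls were neutral control median for no effect and positive control median for full effect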
# 3T3 cytotox: cytotoxicity in mouse NIH/3T3 fibroblasts, confirmation, cytotoxicity control for T. cruzi proliferation inhibitor project, cell-based, cherry-pick, single point | shares compounds with T cruzi growth-1 | NIH/3T3 viability, CellTiter-Glo ATP luminescence, 90 h | cytotoxicity (signal decrease), % at 8.35 µM | 14% of 5,600 active | AID 651742, 2012;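 active = mean signal decrease across replicates above about 35% based on untreated-well scatter, with enough replicates individually passing, limit read from the data; inconclusive = no rule stated though some were filed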;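 also: 0% = median of neutral control wells and 100% = median of positive control wells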
# 3T3 cytotox 2: NIH/3T3 fibroblast cytotoxicity, confirmation, cytotoxicity control, cell-based, cherry-pick, single point, set 2; shares compounds with T cruzi growth-1; NIH/3T3 viability, CellTiter-Glo ATP luminescence, 90 h; inhibition, % at 24.9 µM; 56% of 5,600 active; AID 651744, 2012;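 active = mean loss of cell viability signal at or above a set limit, and enough replicates individually reaching it; inconclusive = meets only the mean limit or only the replicate share; inactive = meets neither condition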;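 also: 0% = median of neutral control wells and 100% = median of positive control wells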
# * hit, by the source's call; ? = inconclusive; . = no result given.
SMILES,Pf Dd2 inh,T cruzi growth-1,C diff HTS,T cruzi growth-2,T cruzi growth-3,3T3 cytotox,3T3 cytotox 2
C[C@@H]1CN([C@@H](C)CO)C(=O)c2cc(NS(=O)(=O)c3cccs3)ccc2O[C@@H](C)CCCCO[C@H]1CN(C)S(=O)(=O)c1ccccc1,.,45,1,.,.,.,.
C/C=C/c1ccc2c(c1)O[C@H](CN(C)Cc1ccncc1)[C@@H](C)CN([C@@H](C)CO)S2(=O)=O,-38,109*,1,109*,102*,-5,28*
O=C(C[C@@H]1CC[C@H]2[C@@H](COC[C@@H](O)CN2S(=O)(=O)c2ccccc2)O1)Nc1ccc(-c2ccccc2)cc1,-10,97*,.,106*,71,13,92*
COc1ccccc1-c1ccc2c(c1)O[C@@H](CN(C)S(=O)(=O)c1ccc(C)cc1)[C@@H](C)CN([C@H](C)CO)S2(=O)=O,-46,126*,11,103*,87,24,37*
COC(=O)C[C@@H]1C[C@@H]2c3cc(NS(=O)(=O)c4cccc(OC)c4)ccc3O[C@@H]2[C@H](CO)O1,33,.,-5,.,.,.,.
CC(C)C#Cc1cnc2c(c1)C(=O)N([C@H](C)CO)C[C@H](C)[C@H](CN(C)C(=O)Nc1ccc(F)cc1)O2,-18,116*,14,-51,28,15,86*
COCC(=O)N1[C@@H](C#N)[C@@H](c2ccccc2)[C@@H]1CO,32,28,-3,.,.,.,.
COc1ccccc1C#Cc1ccc2c(c1)O[C@H](CN(C)C)[C@@H](C)CN([C@@H](C)CO)S2(=O)=O,-53,.,0,.,.,.,.
C[C@H]1CN([C@@H](C)CO)C(=O)Cc2cc(NC(=O)Nc3ccc(C(F)(F)F)cc3)ccc2O[C@H]1CN(C)Cc1ccc(C(=O)Nc2ccccc2N)cc1,-35,80,1,.,.,.,.
CC(C)C(=O)Nc1ccc2c(c1)C(=O)N(C)[C@H]1CC[C@H](CC(=O)NCc3ccccc3)O[C@H]1CO2,6,5,1,.,.,.,.
C[C@@H]1CCCCO[C@@H](CN(C)CC2CCCCC2)[C@H](C)CN([C@H](C)CO)C(=O)c2cc(NS(=O)(=O)c3cccs3)ccc2O1,-53,78,24,.,.,.,.
Cc1ccc(S(=O)(=O)Nc2cccc3c2O[C@H](CN(C)Cc2ccc(C(=O)Nc4ccccc4N)cc2)[C@@H](C)CN([C@@H](C)CO)C3=O)cc1,-74,.,3,.,.,.,.
CC(C)c1cn([C@H]2C[C@@H]3O[C@@H](CO)CC[C@@H]3O[C@@H]2CCc2ccc(C#CC3CCCCC3)cc2)nn1,-72,.,-10,.,.,.,.
COCC#Cc1ccc([C@@H]2[C@H]3CN(S(=O)(=O)c4ccccc4C)CCCCN3[C@H]2CO)cc1,7,94,2,.,.,.,.
CC(C)C#Cc1ccc2c(c1)O[C@@H](CN(C)S(=O)(=O)c1cn(C)cn1)[C@H](C)CN([C@@H](C)CO)S2(=O)=O,-24,.,0,.,.,.,.
Cn1cnc(S(=O)(=O)N[C@H]2CC[C@@H](CC(=O)N3CCN(c4ccccc4)CC3)O[C@@H]2CO)c1,18,-26,.,.,.,.,.
C[C@H](CO)N1C[C@H](C)[C@H](CN(C)Cc2ccc(Cl)c(Cl)c2)Oc2ccc(NC(=O)Nc3ccc(C(F)(F)F)cc3)cc2C1=O,-5,103*,28,98*,109*,33,108*
COc1ccc2c3c(n(C)c2c1)[C@H](CO)N(C(=O)Nc1ccc(F)cc1)CC31CCN(Cc2ccccc2F)CC1,-76,.,4,.,.,.,.
Cc1ccc(S(=O)(=O)Nc2ccc3c(c2)C(=O)N([C@H](C)CO)C[C@H](C)[C@H](CN(C)S(=O)(=O)c2ccc(Cl)cc2)OCCCC[C@@H](C)O3)cc1,-53,?,4,101*,85,26,21
OC[C@@H]1Nc2ccc(-c3cccc(F)c3)cc2[C@H]2[C@@H]1CCN2Cc1ccc(F)cc1,-68,103*,4,108*,115*,26,103*
OC[C@@H]1[C@H](c2ccc(-c3ccccc3)cc2)[C@H]2CN(Cc3cncnc3)CCCCN12,6,101*,-3,?,80,13,53*
O=C(Nc1ccccc1F)N1CCCCN2[C@@H](CO)[C@H](c3ccc(C#Cc4ccccc4)cc3)[C@@H]2C1,-78,95*,0,?,115*,119*,104*
Cc1ccc(-c2ccc3c(c2)O[C@@H](CN(C)C(=O)CN(C)C)[C@H](C)CN([C@@H](C)CO)S3(=O)=O)cc1,-55,39,-6,.,.,.,.
Cc1ccccc1-c1cnc2c(c1)C(=O)N([C@@H](C)CO)C[C@H](C)[C@H](CN(C)Cc1cncnc1)O2,20,.,.,.,.,.,.
COc1ccc(-c2ccc3c(c2)O[C@H](CN(C)Cc2cccnc2)[C@@H](C)CN([C@@H](C)CO)S3(=O)=O)cc1,-57,.,-10,.,.,.,.
SMILES,Pf Dd2 inh,T cruzi growth-1,C diff HTS,T cruzi growth-2,T cruzi growth-3,3T3 cytotox,3T3 cytotox 2
C[C@@H]1CCCCO[C@@H](CN(C)C(=O)c2ccncc2)[C@@H](C)CN([C@H](C)CO)C(=O)c2cc(NS(=O)(=O)c3ccc(Cl)cc3)ccc2O1,25,59,.,.,.,.,.
COc1ccc(S(=O)(=O)Nc2ccc3c(c2)C(=O)N([C@@H](C)CO)C[C@@H](C)[C@@H](CN(C)S(=O)(=O)c2ccc(C)cc2)OCCCC[C@H](C)O3)cc1,-79,.,.,.,.,.,.
C[C@@H]1CN([C@@H](C)CO)S(=O)(=O)c2ccc(C#Cc3ccccn3)cc2O[C@@H]1CN(C)C,22,.,-1,.,.,.,.
Cc1noc(C)c1S(=O)(=O)Nc1ccc2c(c1)C(=O)N([C@H](C)CO)C[C@H](C)[C@H](CN(C)CC1CCCCC1)OCCCC[C@H](C)O2,-54,10,6,.,.,.,.
C[C@@H]1CCCCO[C@H](CN(C)Cc2ccc(C(F)(F)F)cc2)[C@H](C)CN([C@H](C)CO)C(=O)c2cc(NC(=O)Nc3cccc4ccccc34)ccc2O1,-68,?,-2,105*,117*,13,10
C[C@@H]1CN([C@H](C)CO)S(=O)(=O)c2ccc(-c3ccncc3)cc2O[C@@H]1CN(C)C(=O)C1CCC1,0,80,.,.,.,.,.
C[C@H](CO)N1C[C@H](C)[C@H](CN(C)CC2CC2)Oc2cc(C3=CCCC3)ccc2S1(=O)=O,-63,-90,14,.,.,.,.
CCS(=O)(=O)N1CCC2(CC1)CN(S(=O)(=O)c1cccc(OC)c1)[C@H](CO)c1[nH]c3cc(OC)ccc3c12,-51,.,19,.,.,.,.
